Screening data (PubChem BioAssay)
The list is not random: actives were taken first. Their share in the collection is about 9.5%.
Tau FP inhib: tau fibrillization inhibition (FP); P10636; K18 P301L tau heparin fibrillization, Alexa594 FP, 6 h; Potency, µM (highest dose often 57.7 µM), inactives show at the highest dose activity, negative = inhibition, hits mostly inhibitors; 0.39% of 280,000 active; also: nearly all actives have a fitted effect of over 55% in size
Target sequence (P10636 561-689 P618L limits assumed): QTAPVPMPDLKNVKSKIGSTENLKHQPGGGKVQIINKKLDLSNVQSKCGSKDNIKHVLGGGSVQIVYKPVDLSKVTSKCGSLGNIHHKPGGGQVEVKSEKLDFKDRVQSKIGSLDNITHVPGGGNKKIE
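Human tau K18 […] P301L fragment, 15 uM unlabeled plus 0.24 uM Alexa 594-labeled tau (final), with compound and 20 uM heparin in 100 mM sodium acetate pH 7; 6 hr at 37 C, then Alexa 594 FP read.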
ALDH1A1 block: ALDH1A1 (human) enzyme inhibition; Potency, µM (titrated, usually from 75.3 µM), for the others: at the top dose activity, negative = inhibition, hits mostly inhibitors; P00352; 7.3% of 220,000 active; Purified ALDH1A1, NADH fluorescence, propionaldehyde substrate; AID 1030; active = well fitted inhibition curve with a large enough effect, not every such curve was filed as active; inconclusive = small, poorly fitted or top-dose-only effect, or another doubt; inactive = no such curve, though single readings can be large or run the other way;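 also: plate controls were no enzyme wells and a reference inhibitor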
HPGD block: blocks human HPGD enzyme activity; purified HPGD, NADH fluorescence kinetic, PGE2 substrate; Potency, µM, for inactives: at the top dose activity change, negative = inhibition, usual class: inhibitors; 4.3% of 150,000 active; AID 894; active = well fitted inhibition curve with a large enough effect, not every such curve was filed as active; inconclusive = small, poorly fitted or top-dose-only effect, or another doubt; inactive = no such curve, though single readings can be large or run the other way
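NADH formation kinetics: reaction with 30 uM PGE2 and 1 mM NAD+ (final), 20 nM enzyme, Tris-HCl pH 8 with Tween 20, after 15 min compound preincubation at room temperature. Fluorescence change, last versus first of five reads.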
Tau ThT inhib: blocks human tau fibril formation measured by thioflavin T. P10636. recombinant tau K18 P301L, heparin-induced fibrillization, ThT fluorescence. Potency, µM (titrated, usually from 57.4 µM), for the others: top-dose activity, negative = inhibition, most hits filed as inhibitors. 2.1% of 270,000 active. AID 1460; also: nearly all actives have a fitted effect of over 55% in size
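Aggregation was driven by heparin (20 uM final) acting on recombinant tau […] bearing P301L in 100 mM sodium acetate pH 7; fibrils were detected with Thioflavin T.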
Tau fluor counter: counter-screen for tau fibril formation inhibitors; tau K18 P301L (four-repeat tau fragment) Alexa594 fluorescence, heparin fibrillization; 0.93% of 280,000 active; Potency, µM (titrated, usually from 57.7 µM), for inactives: at the top dose activity change, negative = decrease; AID 1463; also: nearly all actives have a fitted effect of over 55% in size
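Human K18 P301L tau (15 uM unlabeled plus 0.24 uM Alexa 594-labeled, final) in 100 mM sodium acetate pH 7 was mixed with compound and 20 uM heparin and incubated 6 hr at 37 C.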
NPSR antag: blocks cAMP signaling of the human neuropeptide S receptor; Q6W5P4; CHO-NPSR cells, cAMP TR-FRET, antagonist mode; Potency, µM (highest dose often 38.3 µM), for inactives: at the top dose activity change, negative = inhibition, usual class: inhibitors; 1% of 220,000 active; AID 1461; also: nearly all actives have a fitted effect of over 50% in size
Target sequence (Q6W5P4 whole entry, looked up): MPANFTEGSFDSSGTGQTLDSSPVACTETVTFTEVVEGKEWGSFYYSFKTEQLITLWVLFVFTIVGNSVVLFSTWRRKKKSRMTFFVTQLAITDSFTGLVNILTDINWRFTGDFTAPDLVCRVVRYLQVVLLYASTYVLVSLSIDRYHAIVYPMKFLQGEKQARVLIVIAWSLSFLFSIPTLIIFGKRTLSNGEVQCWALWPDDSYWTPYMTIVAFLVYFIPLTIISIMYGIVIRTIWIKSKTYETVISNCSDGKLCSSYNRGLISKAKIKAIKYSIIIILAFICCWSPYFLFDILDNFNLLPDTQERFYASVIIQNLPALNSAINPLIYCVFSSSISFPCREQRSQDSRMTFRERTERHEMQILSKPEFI
The depositor's hits bear a star; ? = inconclusive; . = no result given; [ ] = another dose, or the depositor's remark. Unless noted, calls follow the shape of the dose curve; as a rule, active = well fitted curve in the direction sought with a large enough effect; inconclusive = small, poorly fitted or top-dose-only effect, or another doubt; inactive = no such curve, though single readings can be large; an effect the other way counts as inactive or inconclusive. Unless noted, % is scaled to controls: 0 for no effect and ±100 for the full control effect; potency is read from the fitted curve at half-maximal effect.

SMILES	Tau FP inhib	ALDH1A1 block	HPGD block	Tau ThT inhib	Tau fluor counter	NPSR antag
Cc1ccc(-n2c([S-])c(C(=O)NC(C)c3ccccc3)[n+]3ccccc23)cc1 (stereo not given)	3%	3.2µM*	.	-5%	-6%	-51%
CC1(C)CC(=O)C2=C(C1)NC1=C(C(=O)c3ccccc31)C2c1cccnc1 (stereo not given)	-5%	-6%	.	?	-10%	55%
S=C(c1ccc(Br)cc1)N1CCN(Cc2ccccc2)CC1	-12%	?	32µM*	-6%	-12%	-24%[46.1 µM]
Cc1ccc(NC(=S)N=Nc2c(O)[nH]c3ccccc23)cc1	?	6%	.	?	?	-46%
Cc1ccccc1Nc1nc(N)nc(CSCc2c(C)noc2C)n1	4%	14µM*	-17%	-8%	-5%	0%[46.1 µM]
Cc1ccc(CS(=O)(=O)c2ncc(Cl)c(C(=O)Nc3nc4ccc(C)cc4s3)n2)cc1	-17%	.	.	22µM*	?	.
CCN1CCOC(=O)C1CC(=O)Nc1ccc(Br)cc1 (stereo not given)	2%	.	.	?	-3%	.
Cc1csc(N/N=C\c2cccnc2)n1	-9%	11µM*	.	?	?	-2%
CC(=O)CC(=O)Nc1ccc(Nc2ccccc2)cc1	4%	6%	-9%	?	?	3%
COC(=O)c1c(O)cc(=O)n2c1CCCCC2	-4%	1.8µM*	.	-3%	-3%	6%
O=C(CSc1nc(-c2ccccc2)c(-c2ccccc2)[nH]1)Nc1nccs1	2%	-7%	-13%	?	14µM*[quencher]	-30%[46.1 µM]
Cc1ccc(S(=O)(=O)N2CCCC(C(=O)NC3=NCCS3)C2)cc1 (stereo not given)	3%	16%	2%	0%	-1%	-8%[46.1 µM]
CCCC(=O)Nc1ccc(S(=O)(=O)N2CCOCC2)cc1	2%	3.2µM*	-4%	-4%	-6%	5%[46.1 µM]
COC(=O)CNC(=O)Nc1cc(C(=O)NCc2ccc(C)cc2)ccc1N1CCCC1	3%	.	.	3%	1%	.
CN(C)S(=O)(=O)Oc1cccc(C(=O)Nc2cccc(Cl)c2)c1	?	0.79µM*	-22%	-7%	?	-6%[46.1 µM]
C=CCOc1ccc(/C=N/NC(=O)C(=O)Nc2ccccn2)cc1OC	-14%	?	-1%	?	-1%	6%
CCCCCNS(=O)(=O)c1cc(C)ccc1OC	7%	-2%	-8%	-6%	-1%	9%
OCCN(CO)CO	.	4%[13.5 µM]	-2%	.	.	.
CC1=C(C#N)C(=O)N(C2CCS(=O)(=O)C2)C(=O)/C1=C\c1ccc(C)o1 (stereo not given)	?	?	.	22µM*	?	4%
CC1CCCN(c2ccc(C(=O)OCn3nnc4ccccc4c3=O)cc2[N+](=O)[O-])C1 (stereo not given)	16%	-2%	16µM*	6%	5%	-7%
COc1cc(/C=N/NC(=O)C(=O)/C=C2\NC3(CCCC3)Cc3ccccc32)ccc1O	?	-6%	-1%	?	?	-42%
CCCCN1CSC(=S)N(Cc2ccccc2)C1	.	3.5µM*	-21%	.	.	.
COc1ccc(CSc2n[nH]c(C)n2)cc1[N+](=O)[O-]	13%	10µM*	-27%	0%	4%	8%
O=C(NCCc1ccccc1)/C(=C/c1ccco1)c1ccccc1	-5%	22µM*	-25%	?	-11%	-30%
COc1ccccc1-c1nnc2sc(COc3ccc(Cl)cc3)nn12	-5%	11%	-24%	?	-13%	?
O=C(O)C1CCC[C@@H]2[C@@H]3CC(CN12)[C@@H]1CCCCN1C3 (stereo not given in full)	0%	3%	-3%	-5%	-5%	.
C=CC[C@@H]1C=C[C@H](O/N=C(\C)CCN2CCc3nc(CC)c(CC)cc3C2)[C@H](CO)O1	-7%[11.6 µM]	10%[13.5 µM]	.	-1%[11.5 µM]	-8%[11.6 µM]	.
O=c1c(-c2ccc(F)cc2)nc2cnc(Nc3ccccc3)nc2n1C[C@H]1CCCO1	.	25%	.	.	.	.
NC(=O)c1cc(-c2ccccc2)sc1NC(=O)Cc1ccc(S(=O)(=O)N2CCOCC2)s1	13%	-7%	-26%	?	?	-19%[46.1 µM]
